# Inconclusive results are not listed. Entries that show only a call come without a potency. Activity calls are given as the source filed them. Calls follow the shape of the dose curve; as a rule, active = well fitted inhibition curve with a large enough effect; inconclusive = small, poorly fitted or top-dose-only effect; inactive = flat fitted curve, though single readings scatter.
# Biological target: Glutathione peroxidase 1 (Homo sapiens) (UniProt P07203)
# Test: Primary qHTS Assay for Inhibitors of Recombinant Selenoprotein Glutathione Peroxidase 1 (GPX1) (AID 1845191); also: nearly all actives have a fitted effect of over 65% in size
# Settings: recombinant GPX1, GR-coupled NADPH fluorescence, 15 min; series mostly up to 48.8 µM
# In short: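 GPX1 10 nM, GR 100 nM, GSH 1 mM, NADPH 0.5 mM, CHP 0.5 mM (final). 30-min cpd preincubation, RT. Ex340/Em450 read t=0, t=15 min.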
# Potency is read from the fitted curve at half-maximal effect.
# Chain of Glutathione peroxidase 1 (Homo sapiens) (P07203 whole entry, looked up): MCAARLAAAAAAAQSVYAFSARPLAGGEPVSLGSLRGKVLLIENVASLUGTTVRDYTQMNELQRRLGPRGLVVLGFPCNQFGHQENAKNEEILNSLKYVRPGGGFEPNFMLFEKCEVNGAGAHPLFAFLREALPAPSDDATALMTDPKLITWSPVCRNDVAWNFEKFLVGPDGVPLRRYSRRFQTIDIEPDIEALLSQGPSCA
row,Compound,Potency
1,NC1CONC1=O (centres undefined),inactive
2,N[C@@H](Cc1c[nH]c2ccccc12)C(=O)O,inactive
3,Cn1c(=O)c2[nH]c(-c3ccc(S(=O)(=O)O)cc3)nc2n(C)c1=O,10 µM (active)
4,CCCC[C@@]1(C2CCCC2)Cc2cc(OCC(=O)O)c(Cl)c(Cl)c2C1=O,inactive
5,CC1=C(C(=O)O)N2C(=O)[C@@H](NC(=O)C(N)C3=CCC=CC3)[C@H]2SC1 (some centres undefined),inactive
6,Cc1nc2c(OCc3ccccc3)cccn2c1CC#N,inactive
7,c1ccc(C(NCCNC(c2ccccc2)c2ccccc2)c2ccccc2)cc1,inactive
8,Cc1cccc(C2CN(C)CCc3c2cc(O)c(O)c3Cl)c1 (centres undefined),inactive
9,CCN1C(=O)C=CC1=O,inactive
10,Oc1ccc(/C=C/c2ccc(/C=C/c3ccc(O)cc3)c(Br)c2)cc1,inactive
11,COc1ccccc1N1CCN(CCN(C(=O)c2ccc(F)cc2)c2ccccn2)CC1,inactive
12,Nc1ccc(CCNc2ncnc3c2ncn3C2OC(CO)C(O)C2O)cc1 (centres undefined),inactive
13,CC#CCOC(=O)c1c(C)nc2sc3c(c2c1N)CCC(O)C3 (centres undefined),inactive
14,CCCCCC[C@@H]([C@@H](C)O)n1cnc2c(N)ncnc21,inactive
15,COc1cc(N)c(Cl)cc1C(=O)OCCN1CCCCC1,inactive
16,CNCCNS(=O)(=O)c1cccc2cnccc12,inactive
17,CCCN(CCc1ccccc1)C1CCc2c(O)cccc2C1 (centres undefined),inactive
18,COc1ccccc1N1CCN(CCCCNC(=O)c2ccc3ccccc3c2)CC1,inactive
19,CSc1nc(N)c2ncn([C@@H]3O[C@H](COP(=O)(O)OP(=O)(O)O)C(O)[C@H]3O)c2n1 (some centres undefined),inactive

# Source: PubChem BioAssay (NCATS)
